# From PubChem BioAssay AID1159580 (chemical genetic matrix, 2015)
# Several values for one entry are separate records, joined by “and”; a condition that tells them apart may be missing. Identical values can stand only once. The whole screen tested about 5,500 compounds, of which about 2,000 (36%) were called active. Not shown: some 18% with an inconclusive outcome. The list shows a part of the results. Values without a mark were called inactive. Cut-off read from the data, not from the text of the source: active = normalized growth mostly below about 0.91 (no sharp cut-off); inconclusive = no clear call, values can overlap the other calls; inactive = mostly above about 0.92.
# Experiment: chemical genetic growth profiling, strain panel (AID 1159580);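 note: tested at 20 µM; growth read once vehicle control cultures reached saturation at 30 °C; 1 = growth at the plate median or of vehicle wells; lower values mean less growth of the strain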
# Conditions: S. cerevisiae deletion strains, growth OD
compound,measurement,setting,value
CC(C)c1c(O)ccc2c1CCC1[C@@](C)(CO)CCC[C@]21C (stereo partly specified),normalized growth,"locus YAL013W, strain DEP1, hits give low values",0.978
same,normalized growth,"locus YAL021C, strain ccr4, hits give low values",1.01
same,normalized growth,"locus YAL026C, strain drs2, hits give low values",1.01
same,normalized growth,"locus YAL030W, strain snc1, hits give low values",1.01
same,normalized growth,"locus YBL061C, strain skt5, hits give low values",1.01
same,normalized growth,"locus YBR009C, strain hhf1, hits give low values",1.04
same,normalized growth,"locus YBR021W, strain FUR4, hits give low values",0.945
same,normalized growth,"locus YBR023C, strain chs3, hits give low values",1.03
same,normalized growth,"locus YBR171W, strain sec66, hits give low values",1.02
same,normalized growth,"locus YBR229C, strain ROT2, hits give low values",0.958
same,normalized growth,"locus YBR231C, strain swc5, hits give low values",1.02
same,normalized growth,"locus YBR279W, strain paf1, hits give low values",1.02
same,normalized growth,"locus YCL011C, strain gbp2, hits give low values",1.02
same,normalized growth,"locus YCL016C, strain dcc1, hits give low values",1.02
same,normalized growth,"locus YCL029C, strain bik1, hits give low values",0.941
same,normalized growth,"locus YCL069W, strain vba3, hits give low values",1.02
same,normalized growth,"locus YCR088W, strain abp1, hits give low values",1.02
same,normalized growth,"locus YDL005C, strain med2, hits give low values",1.02
same,normalized growth,"locus YDL035C, strain GPR1, hits give low values",0.964
same,normalized growth,"locus YDL040C, strain nat1, hits give low values",1.01
same,normalized growth,"locus YDL074C, strain BRE1, hits give low values",0.834
same,normalized growth,"locus YDL101C, strain DUN1, hits give low values",0.947
same,normalized growth,"locus YDL134C, strain PPH21, hits give low values",0.911
same,normalized growth,"locus YDL185W, strain tfp1, hits give low values",0.975
same,normalized growth,"locus YDL192W, strain arf1, hits give low values",0.92
same,normalized growth,"locus YDR001C, strain nth1, hits give low values",1.01
same,normalized growth,"locus YDR069C, strain doa4, hits give low values",1
same,normalized growth,"locus YDR101C, strain arx1, hits give low values",0.967
same,normalized growth,"locus YDR137W, strain rgp1, hits give low values",0.885
same,normalized growth,"locus YDR150W, strain NUM1, hits give low values",0.983
same,normalized growth,"locus YDR159W, strain sac3, hits give low values",1.02
same,normalized growth,"locus YDR162C, strain NBP2, hits give low values",0.79 (active)
same,normalized growth,"locus YDR195W, strain ref2",1.05
same,normalized growth,"locus YDR297W, strain sur2, hits give low values",1.02
same,normalized growth,"locus YDR318W, strain mcm21, hits give low values",0.911 (active)
same,normalized growth,"locus YDR334W, strain swr1, hits give low values",1.03
same,normalized growth,"locus YDR335W, strain msn5, hits give low values",1.03
same,normalized growth,"locus YDR388W, hits give low values",0.957
same,normalized growth,"locus YDR392W, strain spt3, hits give low values",0.991
same,normalized growth,"locus YDR502C, strain sam2, hits give low values",0.898 (active)
same,normalized growth,"locus YEL003W, strain gim4, hits give low values",1.01
same,normalized growth,"locus YEL037C, strain rad23, hits give low values",1.02
same,normalized growth,"locus YEL061C, strain CIN8 (second series), hits give low values",1.03
same,normalized growth,"locus YEL061C, strain CIN8, hits give low values",0.971
same,normalized growth,"locus YER015W, strain faa2, hits give low values",1.02
same,normalized growth,"locus YER016W, strain bim1, hits give low values",1.01
same,normalized growth,"locus YER110C, hits give low values",0.971
same,normalized growth,"locus YER111C, strain swi4, hits give low values",1.04
same,normalized growth,"locus YER155C, strain BEM2 (second series), hits give low values",1.03
same,normalized growth,"locus YER155C, strain BEM2, hits give low values",0.966
same,normalized growth,"locus YER167W, strain BCK2, hits give low values",0.949
same,normalized growth,"locus YFR010W, strain ubp6, hits give low values",1.03
same,normalized growth,"locus YGL078C, strain dbp3, hits give low values",0.961
same,normalized growth,"locus YGL086W, strain mad1, hits give low values",0.898 (active)
same,normalized growth,"locus YGL167C, strain pmr1, hits give low values",1.01
same,normalized growth,"locus YGL173C, strain kem1, hits give low values",1.02
same,normalized growth,"locus YGL227W, strain vid30, hits give low values",1.02
same,normalized growth,"locus YGL240W, strain doc1, hits give low values",1.01
same,normalized growth,"locus YGL248W, strain PDE1, hits give low values",0.924
same,normalized growth,"locus YGL253W, strain hxk2, hits give low values",1.01
same,normalized growth,"locus YGR078C, strain PAC10, hits give low values",0.889
same,normalized growth,"locus YGR135W, strain pre9, hits give low values",0.93
same,normalized growth,"locus YGR252W, strain gcn5, hits give low values",0.88
same,normalized growth,"locus YHR013C, strain ard1, hits give low values",1.03
same,normalized growth,"locus YHR027C, strain rpn1, hits give low values",1.03
same,normalized growth,"locus YHR030C, strain SLT2, hits give low values",1.04
same,normalized growth,"locus YHR079C, strain IRE1 (second series), hits give low values",0.96
same,normalized growth,"locus YHR079C, strain IRE1, hits give low values",1.07
same,normalized growth,"locus YHR094C, strain hxt1, hits give low values",0.958
same,normalized growth,"locus YHR129C, strain ARP1, hits give low values",0.949
same,normalized growth,"locus YHR142W, strain chs7, hits give low values",1.01
same,normalized growth,"locus YHR200W, strain rpn10, hits give low values",0.931
same,normalized growth,"locus YIL066C, strain RNR3, hits give low values",0.94
same,normalized growth,"locus YIL073C, strain SPO22, hits give low values",0.871
same,normalized growth,"locus YIL125W, strain kgd1, hits give low values",0.973
same,normalized growth,"locus YIR030C, strain dcg1, hits give low values",0.954
same,normalized growth,"locus YJL092W, strain hpr5, hits give low values",1.01
same,normalized growth,"locus YJL095W, strain BCK1 (second series), hits give low values",1
same,normalized growth,"locus YJL095W, strain BCK1, hits give low values",0.811 and 1.03
same,normalized growth,"locus YJL115W, strain asf1, hits give low values",1.03
same,normalized growth,"locus YJL129C, strain trk1, hits give low values",0.961
same,normalized growth,"locus YJL134W, strain LCB3, hits give low values",0.973
same,normalized growth,"locus YJL154C, strain vps35, hits give low values",1.01
same,normalized growth,"locus YJL164C, strain tpk1, hits give low values",1.02
same,normalized growth,"locus YJL166W, strain qcr8, hits give low values",1.01
same,normalized growth,"locus YJL168C, strain set2, hits give low values",0.957
same,normalized growth,"locus YJL187C, strain SWE1 (second series), hits give low values",0.918
same,normalized growth,"locus YJR066W, strain TOR1, hits give low values",1.01
same,normalized growth,"locus YKL009W, strain mrt4, hits give low values",0.91
same,normalized growth,"locus YKL068W, hits give low values",0.965
same,normalized growth,"locus YKL085W, strain MDH1 (second series), hits give low values",0.961
same,normalized growth,"locus YKL085W, strain MDH1, hits give low values",0.961
same,normalized growth,"locus YKL160W, strain elf1, hits give low values",1.02
same,normalized growth,"locus YKL190W, strain CNB1, hits give low values",0.979
same,normalized growth,"locus YKR001C, strain vps1, hits give low values",0.895 (active)
same,normalized growth,"locus YKR026C, strain gcn3, hits give low values",1.02
same,normalized growth,"locus YKR091W, strain srl3, hits give low values",1.01
same,normalized growth,"locus YLL001W, strain dnm1, hits give low values",1.01
same,normalized growth,"locus YLL026W, hits give low values",1.01
same,normalized growth,"locus YLL041C, strain sdh2, hits give low values",1.03
same,normalized growth,"locus YLR027C, strain aat2, hits give low values",0.999
same,normalized growth,"locus YLR039C, strain RIC1, hits give low values",0.443 (active)
same,normalized growth,"locus YLR058C, strain SHM2, hits give low values",0.944
same,normalized growth,"locus YLR102C, strain apc9, hits give low values",0.959
same,normalized growth,"locus YLR113W, strain HOG1, hits give low values",0.996
same,normalized growth,"locus YLR221C, strain rsa3, hits give low values",1.01
same,normalized growth,"locus YLR258W, strain gsy2, hits give low values",1.03
same,normalized growth,"locus YLR262C, strain YPT6 (second series), hits give low values",0.842 (active)
same,normalized growth,"locus YLR262C, strain YPT6, hits give low values",0.397 (active)
same,normalized growth,"locus YLR268W, strain sec22, hits give low values",0.926
same,normalized growth,"locus YLR320W, strain mms22, hits give low values",1.01
same,normalized growth,"locus YLR330W, strain CHS5, hits give low values",0.951
same,normalized growth,"locus YLR342W, strain FKS1, hits give low values",1.01
same,normalized growth,"locus YLR357W, strain rsc2, hits give low values",1.08
same,normalized growth,"locus YLR370C, strain arc18, hits give low values",1.03
same,normalized growth,"locus YLR371W, strain rom2, hits give low values",0.97
same,normalized growth,"locus YLR384C, strain iki3, hits give low values",1.03
same,normalized growth,"locus YLR418C, strain cdc73, hits give low values",0.725 (active)
same,normalized growth,"locus YML016C, strain PPZ1, hits give low values",0.97
same,normalized growth,"locus YML032C, strain rad52, hits give low values",0.909
same,normalized growth,"locus YML120C, strain ndi1, hits give low values",1.02
same,normalized growth,"locus YML124C, strain tub3, hits give low values",0.959
same,normalized growth,"locus YMR058W, strain fet3, hits give low values",1.02
same,normalized growth,"locus YMR078C, strain ctf18, hits give low values",0.928
same,normalized growth,"locus YMR125W, strain sto1, hits give low values",1.03
same,normalized growth,"locus YMR129W, hits give low values",1.02
same,normalized growth,"locus YMR205C, strain PFK2, hits give low values",1.01
same,normalized growth,"locus YMR223W, strain ubp8, hits give low values",0.914
same,normalized growth,"locus YMR231W, strain pep5, hits give low values",1.04
same,normalized growth,"locus YMR307W, strain GAS1, hits give low values",0.7
same,normalized growth,"locus YNL067W, strain RPL9B, hits give low values",0.939
same,normalized growth,"locus YNL071W, strain lat1, hits give low values",1.02
same,normalized growth,"locus YNL183C, strain NPR1, hits give low values",0.994
same,normalized growth,"locus YNL209W, strain ssb2, hits give low values",1.02
same,normalized growth,"locus YNL233W, strain BNI4, hits give low values",0.885
same,normalized growth,"locus YNL248C, strain rpa49, hits give low values",1.04
same,normalized growth,"locus YNL250W, strain rad50, hits give low values",0.965
same,normalized growth,"locus YNL271C, strain bni1, hits give low values",0.961
same,normalized growth,"locus YNL298W, strain CLA4, hits give low values",0.951
same,normalized growth,"locus YNL307C, strain MCK1, hits give low values",0.885 (active)
same,normalized growth,"locus YNL322C, strain KRE1 (second series), hits give low values",1.03
same,normalized growth,"locus YNR049C, strain mso1, hits give low values",1.01
same,normalized growth,"locus YNR052C, strain pop2, hits give low values",0.92
same,normalized growth,"locus YOL012C, strain htz1",1.16
same,normalized growth,"locus YOL147C, strain pex11, hits give low values",0.942
same,normalized growth,"locus YOR001W, strain rrp6, hits give low values",1.02
same,normalized growth,"locus YOR061W, strain CKA2, hits give low values",0.964
same,normalized growth,"locus YOR069W, strain VPS5, hits give low values",0.965
same,normalized growth,"locus YOR070C, strain gyp1, hits give low values",1.01
same,normalized growth,"locus YOR080W, strain dia2, hits give low values",1.02
same,normalized growth,"locus YOR083W, strain WHI5, hits give low values",1.02
same,normalized growth,"locus YOR106W, strain vam3, hits give low values",1.04
same,normalized growth,"locus YOR136W, strain idh2, hits give low values",0.966
same,normalized growth,"locus YOR144C, strain elg1, hits give low values",0.961
same,normalized growth,"locus YOR184W, strain ser1, hits give low values",0.778 (active)
same,normalized growth,"locus YOR231W, strain MKK1, hits give low values",1.03
same,normalized growth,"locus YOR265W, strain rbl2, hits give low values",1
same,normalized growth,"locus YOR270C, strain vph1, hits give low values",1.01
same,normalized growth,"locus YOR290C, strain snf2, hits give low values",1.04
same,normalized growth,"locus YOR316C, strain cot1, hits give low values",0.956
same,normalized growth,"locus YPL051W, strain arl3, hits give low values",1.02
same,normalized growth,"locus YPL055C, strain LGE1, hits give low values",0.887
same,normalized growth,"locus YPL078C, strain atp4, hits give low values",1.04
same,normalized growth,"locus YPL106C, strain sse1, hits give low values",1.07
same,normalized growth,"locus YPL240C, strain hsp82, hits give low values",1.01
same,normalized growth,"locus YPL256C, strain CLN2, hits give low values",1.08
same,normalized growth,"locus YPR119W, strain clb2, hits give low values",0.948
same,normalized growth,"locus YPR141C, strain kar3, hits give low values",0.955
same,normalized growth,"locus YPR163C, strain tif3, hits give low values",0.883 (active)
same,normalized growth,"locus YPR167C, strain met16, hits give low values",0.953
same,normalized growth,"strain wtn01, hits give low values",0.945
